Entries with a potency or affinity are not part of this list.
Key:
Klebsiella pneumoniae = conditions: Concentration 32 ug.mL-1; ASSAY_TEST Inhibition of Bacterial Growth; detection method Absorption (OD600); MEDIA CAMHB; plate type 384well; NBS; CORNING #3640; time 18 hr
Candida albicans = conditions: 32 ug/mL
Cryptococcus neoformans = conditions: Concentration 32 ug.mL-1; ASSAY_TEST Inhibition of Fungal Growth; detection method Resazurin; Absorption (OD600-OD570); plate type 384well; NBS; CORNING #3640

Row | SMILES | Inhibition (Klebsiella pneumoniae) | Inhibition (Candida albicans) | Inhibition (Cryptococcus neoformans)
1 | CCN(CC)CC.C[C@@H](CC1O[C@H]([C@@H](O)CO)[C@@H](O)[C@H](O)[C@@H]1O)OP(=O)(O)O (stereo not given in full) | 41.76% | 0.34% | -7.83%
2 | CCN(CC)CC.C[C@H](CC1O[C@H]([C@H](O)CO)[C@@H](O)[C@H](O)[C@@H]1O)OP(=O)(O)OC[C@H]1O[C@@H](n2cnc3c(N)ncnc32)[C@H](O)[C@@H]1O (stereo not given in full) | 32.34% | 2.8% | -3.79%
3 | OC[C@@H](O)[C@H]1OC(O)C[C@@H](O)[C@@H]1O (stereo not given in full) | 30.82% | 4.53% | -12.95%
4 | CCN(CC)CC.O=P(O)(O)OC1C[C@@H](O)[C@H](O)[C@@H]([C@H](O)CO)O1 (stereo not given in full) | 34.69% | 2.93% | -6.2%
5 | CCN(CC)CC.C[C@H](CC1O[C@H]([C@@H](O)CO)[C@@H](O)[C@H](O)[C@@H]1O)OP(=O)(O)O (stereo not given in full) | 38.35% | 1.33% | -5.02%
6 | CC(=O)CC1O[C@H]([C@@H](O)CO)[C@@H](O)[C@H](O)[C@@H]1O (stereo not given in full) | 30.36% | -0.45% | -7.35%
7 | CCN(CC)CC.C[C@@H](CC1O[C@H]([C@@H](O)CO)[C@@H](O)[C@H](O)[C@@H]1O)OP(=O)(O)OC[C@H]1O[C@@H](n2cnc3c(N)ncnc32)[C@H](O)[C@@H]1O (stereo not given in full) | 27.9% | 0.32% | -9%
8 | CCN(CC)CC.C[C@H](CC1O[C@H]([C@@H](O)CO)[C@@H](O)[C@H](O)[C@@H]1O)OP(=O)(O)OC[C@H]1O[C@@H](n2cnc3c(N)ncnc32)[C@H](O)[C@@H]1O (stereo not given in full) | 21.04% | -0.71% | -12.97%
9 | N.O=C(O)C1(O)C[C@@H](O)[C@H](O)[C@@H]([C@@H](O)CO)O1 (stereo not given in full) | 28.17% | 3.34% | -12.91%
10 | CCN(CC)CC.C[C@@H](CC1O[C@H]([C@H](O)CO)[C@@H](O)[C@H](O)[C@@H]1O)OP(=O)(O)OC[C@H]1O[C@@H](n2cnc3c(N)ncnc32)[C@H](O)[C@@H]1O (stereo not given in full) | 9.8% | -0.9% | -12.32%

From ChEMBL document CHEMBL4513143, “CO-ADD screening of University of Natural Resources and Life (Austria) compounds”
